Shown are actives, neighbours in structure and some others; about 4.2% of the full set was active somewhere.
TRPV1 PAM: HTS Assay for Compounds that Act as Potentiators of the Vanilloid Receptor 1 | Transient receptor potential cation channel subfamily V member 1 (Homo sapiens), Q8NER1 | TRPV1-expressing cells, Fluo-8 calcium influx, capsaicin EC20 potentiation | 320,000 tested, 0.02% active | potentiation, % at 8.33 µM; in the data active means potentiation above about 80%; inconclusive means between about 30% and that limit
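TRPV1-expressing cells were cultured overnight at 35.5C and loaded with Fluo-8 calcium dye for 40 to 90 min at room temperature. After a 10 s baseline, compound was added and calcium influx was read kinetically for 3 min (ex 480/em 520 nm).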
D1 antagonist: Antagonist of Human D 1 Dopamine Receptor: qHTS. D(1A) dopamine receptor (Homo sapiens), P21728. HEK293 TREx D1 cells, calcium flux, dopamine EC80; active compounds read low. activity change, negative = inhibition, % at 10 µM. 360,000 tested, 3.2% active; in the data active means activity change below about -30%
Target sequence (P21728 whole entry, looked up): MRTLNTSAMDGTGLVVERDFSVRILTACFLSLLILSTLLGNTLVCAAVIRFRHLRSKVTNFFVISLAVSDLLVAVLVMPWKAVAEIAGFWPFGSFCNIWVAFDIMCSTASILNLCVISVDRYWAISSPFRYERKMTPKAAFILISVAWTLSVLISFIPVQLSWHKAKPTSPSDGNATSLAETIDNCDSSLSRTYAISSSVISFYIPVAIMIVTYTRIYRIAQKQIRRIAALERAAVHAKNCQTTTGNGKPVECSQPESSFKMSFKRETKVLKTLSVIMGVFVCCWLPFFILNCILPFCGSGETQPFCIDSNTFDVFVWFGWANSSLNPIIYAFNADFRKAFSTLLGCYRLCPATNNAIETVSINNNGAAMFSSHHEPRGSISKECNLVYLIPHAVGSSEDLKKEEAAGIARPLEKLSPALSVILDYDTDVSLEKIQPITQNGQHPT
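Compound effects on dopamine-evoked calcium signalling were measured in tetracycline-induced HEK293 Trex D1 cells. Dopamine at EC80 followed a 180 s compound pre-read, and fluorescence was tracked kinetically for 180 s more.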
D1 agonist: Allosteric Agonists of the Human D1 Dopamine Receptor: qHTS; D(1A) dopamine receptor (Homo sapiens), P21728; HEK293 T-REx D1 cells, calcium flux, agonist mode; activation, % at 2 µM; 360,000 tested, 1% active; in the data active means activation above about 30%
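Inducible HEK293 T-REx D1 cells, force-coupled to calcium signalling, were plated at 4000 cells/well with tetracycline and held overnight at 30 C. After no-wash calcium dye loading, compound-evoked calcium rise over 180 s flagged agonists.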
D1 PAM: Potentiators of Human D1 Dopamine Receptor: qHTS; HEK293 TREx D1 cells, calcium flux, dopamine EC20 potentiation; potentiation, % at 10 µM; 360,000 tested, 0.036% active; AID 504651, 2011; in the data active means potentiation above about 30%
TRPV1 ag: HTS Assay for Compounds that Act as Agonists of the Vanilloid Receptor 1. 320,000 tested, 0.19% active. AID 540275, 2011. TRPV1-expressing cells, Fluo-8 calcium influx, agonist mode. activation, % at 8.33 µM. Transient receptor potential cation channel subfamily V member 1 (Homo sapiens), Q8NER1; in the data active means activation above about 80%; inconclusive means between about 30% and that limit
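Fluo-8 calcium influx in TRPV1-expressing cells, kinetic read (ex 480/em 520 nm). Compound added and read 3 min for agonist activity, followed by capsaicin at EC20 final and 2 min further read for enhancement.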
Each line names hits and unclear results; the compound was inactive in the other large screens.

N#CCc1nc2ccc(S(=O)(=O)N3CCOCC3)cc2s1	D1 agonist 39
CCCCCCSc1nsc(NC(=O)CCC)n1	D1 antagonist -39.1
COCCCNC(=S)N1CCN(c2ccc([N+](=O)[O-])cc2)CC1	D1 antagonist -33
Cc1ccc(C(=O)NNC(=S)NC(=O)c2ccco2)cc1	D1 agonist 59
CC(C)c1cc(=O)oc2c3c4c(cc12)CCCN4CCC3	D1 agonist 30
CCOc1cc(-c2nnc(SCC(=O)NCc3ccccc3)nc2-c2ccc(OC)c(OCC)c2)ccc1OC	none (no result: TRPV1 PAM, TRPV1 ag)
CCOc1ccc(CNC(=O)c2cnc3sc(N4CCOCC4)nn3c2=O)cc1	D1 antagonist -61 (no result: TRPV1 PAM, TRPV1 ag)
Cc1ccc(C2C(C#N)=C(N)Oc3cc(N)ccc32)cc1 (stereo not given)	none
Cc1c(O)ccc2cc(S(=O)(=O)c3ccccc3)c(=O)oc12	D1 agonist 32
Cc1nnc(SC(C)C(=O)Nc2ccc(Cl)cn2)n1Cc1ccccc1 (stereo not given)	none
N#Cc1c(NC(=O)c2ccccc2)sc2c1CCCCC2	TRPV1 ag inconclusive
COc1ccc(NC(=O)Cn2c(=O)n(CCCC(=O)NCc3ccccc3Cl)c(=O)c3ccccc32)c(OC)c1	none (no result: TRPV1 PAM, TRPV1 ag)
Nc1nnc(SCC(=O)OCC(=O)Nc2ccccc2F)s1	D1 antagonist -56
O=C(O)CCC(=O)N1CC=C(c2ccccc2)CC1	none
CCOC(=O)C1=C(c2ccccc2)N=c2s/c(=C\c3ccc(O)cc3)c(=O)n2C1c1cccs1 (stereo not given)	D1 agonist 31, TRPV1 ag inconclusive
CC(C)N(Cc1nc(-c2ccc(Cl)cc2)no1)C(=O)c1ccco1	none (no result: TRPV1 PAM, TRPV1 ag)
Cc1nn(C(=O)COc2ccccc2)c(C)c1Sc1ccccc1	D1 antagonist -65, D1 agonist 110 (no result: TRPV1 PAM, TRPV1 ag)
Cc1ccc(C)c(CSC2=NC(C)(C)Nc3ccccc32)c1	D1 antagonist -83 (no result: TRPV1 PAM, TRPV1 ag)
O=S(=O)(NCC1CCCO1)c1cccc(C(F)(F)F)c1 (stereo not given)	D1 antagonist -46
COc1ccc(Br)cc1CC1C(=O)Nc2ccccc21 (stereo not given)	none (no result: TRPV1 PAM, TRPV1 ag)
CCn1cnc2c(Nc3ccc(CCC(=O)N=C(N)N)cc3)nc(C#N)nc21	none (no result: TRPV1 PAM, TRPV1 ag)
COc1ccc(Nc2cc(C)nc3ccc(OC)cc23)cc1	none
CCOc1ccccc1CNC(=O)c1ccc(Sc2ccc(Cl)cc2)c(NC(C)=O)c1	D1 antagonist -38.5
CC(=O)c1ccc(NC(=S)NC(=O)Cc2ccc(Cl)cc2)cc1	D1 agonist 41
COc1ccc(CCC(C)Nc2ccc(F)c(F)c2)cc1 (stereo not given)	none
CCc1ccc(-n2c(=O)c3c(C)c(C)sc3n(CC(=O)NCc3ccc(C)cc3)c2=O)cc1	none (no result: TRPV1 PAM, TRPV1 ag)
COc1cccc(/C=C2\SC(N3CCC(C)CC3)=NC2=O)c1OC	TRPV1 ag 93
Cc1nc2sc(C(N)=O)c(N)c2c2c1CCCC2	D1 antagonist -30
CC(C)(C)c1ccc(C(=O)Nc2cccnc2)cc1	TRPV1 ag 94.5
COc1ccc(-c2cc(OC(=O)c3ccc(Cl)cc3)c3c(C)oc(C)c3c(=O)c2)cc1	none (no result: TRPV1 PAM, TRPV1 ag)
Cc1nc2cccnc2n1-c1cccc(C(=O)NCc2cccc(Cl)c2)c1	none (no result: TRPV1 PAM, TRPV1 ag)
COc1ccccc1CNC(=O)CCc1c(C)c2cc3c(C)c(C)oc3cc2oc1=O	none (no result: TRPV1 PAM, TRPV1 ag)
c1ccc2c(c1)ncn2CCN1CCCCC1	D1 antagonist -71
O=C(Nc1ccc(F)cc1)c1cccn1-c1nnc(N2CCCCC2)s1	none (no result: TRPV1 PAM, TRPV1 ag)

Compound activity: PubChem, National Center for Advancing Translational Sciences (NCATS)
